# Measurements published in PubChem BioAssay (EPA / NIEHS).
# Active and inactive are the calls of the source. Rule for the calls: active = hit-call score of the fitted dose curve at least 0.9, where 1 is the maximum; inactive = score below 0.9.
# Legend:
# Conditions in all cases: mRNA level, 48 h; actives raise or lower the signal
# [1] = read-out: 3-Hydroxy-3-Methylglutaryl-CoA Synthase 2 (HMGCS2), HMGCS2 (gene 3158); test: LTEA_HepaRG_HMGCS2: Life Technologies and Expression Analysis (LTEA) Assay for 3-Hydroxy-3-Methylglutaryl-CoA Synthase 2 (HMGCS2) using HepaRG (AID 2283504)
# Procedure, shortened: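 Differentiated human HepaRG cells were exposed in duplicate for 48 h in serum-free induction medium to eight concentrations (top 100 uM, half-log steps, 0.5% DMSO). HMGCS2 mRNA was quantified by TaqMan qRT-PCR, normalised to ACTB, GAPDH and POLR2A, then fitted bidirectionally against DMSO.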
# [2] = read-out: HGF (gene 3082); test: LTEA_HepaRG_HGF: Life Technologies and Expression Analysis (LTEA) Assay for Hepatocyte Growth Facto (HGF) using HepaRG (AID 2283505)
# Procedure, shortened: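 Differentiated human HepaRG cells in serum-free induction medium were exposed in duplicate for 48 h to eight concentrations (top 100 uM, half-log steps, 0.5% DMSO). HGF mRNA was quantified by qRT-PCR, normalized to ACTB, GAPDH and POLR2A.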
# [3] = read-out: Insulin Like Growth Factor 1 (IGF1), IGF1 (gene 3479); test: LTEA_HepaRG_IGF1: Life Technologies and Expression Analysis (LTEA) Assay for Insulin Like Growth Factor 1 (IGF1) using HepaRG (AID 2283506)
# Procedure, shortened: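 Differentiated human HepaRG cells were dosed for 48 h in serum-free induction medium with 0.5% DMSO, eight half-log concentrations up to 100 uM, in duplicate. IGF1 mRNA was quantified by qRT-PCR normalized to ACTB, GAPDH, POLR2A; bidirectional fitting versus DMSO.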
# [4] = read-out: Insulin-like growth factor-binding protein 1 (IGFBP1), IGFBP1 (gene 3484); test: LTEA_HepaRG_IGFBP1: Life Technologies and Expression Analysis (LTEA) Assay for Insulin-like growth factor-binding protein 1 (IGFBP1) using HepaRG (AID 2283508)
# Procedure, shortened: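 Differentiated human HepaRG cells in serum-free induction medium were exposed in duplicate for 48 h to eight concentrations, top 100 uM with half-log dilutions, in 0.5% DMSO. Transcript levels came from qRT-PCR normalised to ACTB, GAPDH and POLR2A, fitted bidirectionally against DMSO.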
# [5] = read-out: Interleukin 6 (IL6), IL6 (gene 3569); test: LTEA_HepaRG_IL6: Life Technologies and Expression Analysis (LTEA) Assay for Interleukin 6 (IL6) using HepaRG (AID 2283509)
# Procedure, shortened: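 HepaRG cells exposed in duplicate for 48 h to eight half-log concentrations, top 100 uM, in 0.5% DMSO serum-free induction medium. mRNA measured by qRT-PCR, normalized to ACTB, GAPDH and POLR2A. Bidirectional fit versus DMSO.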
# [6] = read-out: Potassium channel subfamily K member 1 (KCNK1), KCNK1 (gene 3775); test: LTEA_HepaRG_KCNK1: Life Technologies and Expression Analysis (LTEA) Assay for Potassium channel subfamily K member 1 (KCNK1) using HepaRG (AID 2283511)
# Procedure, shortened: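 Differentiated HepaRG cells, 48 h exposure in serum-free induction medium with 0.5% DMSO; 8 concentrations, half-log from 100 uM, duplicate. KCNK1 mRNA by qRT-PCR, normalized to ACTB, GAPDH, POLR2A; bidirectional fit vs DMSO.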
# [7] = read-out: Keratin 19 (KRT19), KRT19 (gene 3880); test: LTEA_HepaRG_KRT19: Life Technologies and Expression Analysis (LTEA) Assay for Keratin 19 (KRT19) using HepaRG (AID 2283512)
# Procedure, shortened: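 Differentiated human HepaRG cells, plated 48 h, were exposed in duplicate for 48 h in serum-free induction medium to eight half-log concentrations up to 100 uM in 0.5% DMSO. KRT19 mRNA was quantified by qRT-PCR, normalized to ACTB, GAPDH and POLR2A, and fitted bidirectionally versus DMSO.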
# [8] = read-out: JUN Transcription Factor, JUN (gene 3725); test: LTEA_HepaRG_JUN: Life Technologies and Expression Analysis (LTEA) Assay for JUN Transcription Factor using HepaRG (AID 2283513)
# Procedure, shortened: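 Differentiated HepaRG cells were exposed to chemicals for 48 h in serum-free induction medium, 8 concentrations from 100 uM in half-log steps, 0.5% DMSO vehicle, in duplicate. JUN mRNA was quantified by TaqMan qRT-PCR, normalized to ACTB, GAPDH, POLR2A.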
# [9] = read-out: Lipase C (LIPC), LIPC (gene 3990); test: LTEA_HepaRG_LIPC: Life Technologies and Expression Analysis (LTEA) Assay for Lipase C (LIPC) using HepaRG (AID 2283514)
# Procedure, shortened: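 HepaRG cells, 48 h after plating, treated in duplicate for 48 h in serum-free induction medium over 8 half-log concentrations from 100 uM, 0.5% DMSO. LIPC mRNA by TaqMan qRT-PCR normalized to ACTB/GAPDH/POLR2A; bidirectional fit versus DMSO.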
# [10] = read-out: Lipoprotein lipase (LPL), LPL (gene 4023); test: LTEA_HepaRG_LPL: Life Technologies and Expression Analysis (LTEA) Assay for Lipoprotein lipase (LPL) using HepaRG (AID 2283515)
# Procedure, shortened: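 Differentiated HepaRG cells, plated 48 h, then exposed 48 h in serum-free induction medium to 8 concentrations (top 100 uM, half-log steps) in 0.5% DMSO, duplicate. LPL mRNA measured by qRT-PCR, normalized to ACTB, GAPDH and POLR2A.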
# [11] = read-out: MicroRNA 122 (MIR122), gene 406906; test: LTEA_HepaRG_MIR122: Life Technologies and Expression Analysis (LTEA) Assay for MicroRNA 122 (MIR122) using HepaRG (AID 2283516); note: the transcript read is the microRNA miR-122
# Procedure, shortened: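 Differentiated human HepaRG cells were exposed 48 h in serum-free induction medium to eight half-log concentrations (top 100 uM, 0.5% DMSO). Transcript level was measured by TaqMan qRT-PCR, normalized to ACTB, GAPDH and POLR2A, and fitted bidirectionally versus DMSO.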
# [12] = read-out: matrix metalloproteinase-10 (MMP10), MMP10 (gene 4319); test: LTEA_HepaRG_MMP10: Life Technologies and Expression Analysis (LTEA) Assay for matrix metalloproteinase-10 (MMP10) using HepaRG (AID 2283517)
# Procedure, shortened: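 Differentiated HepaRG cells in serum-free induction medium exposed 48 h in duplicate to 8-point half-log series up to 100 uM in 0.5% DMSO. mRNA quantified by qRT-PCR, normalised to ACTB, GAPDH, POLR2A; bidirectional fit versus DMSO.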
# [13] = read-out: MYC, MYC (gene 4609); test: LTEA_HepaRG_MYC: Life Technologies and Expression Analysis (LTEA) Assay for MYC using HepaRG (AID 2283518)
# Procedure, shortened: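 Differentiated human HepaRG cells, plated 48 h then switched to serum-free induction medium, were exposed in duplicate for 48 h to 8-point half-log series up to 100 uM in 0.5% DMSO. MYC mRNA measured by qRT-PCR, normalized to ACTB/GAPDH/POLR2A.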
# [14] = read-out: matrix metalloproteinase-3 (MMP3), MMP3 (gene 4314); test: LTEA_HepaRG_MMP3: Life Technologies and Expression Analysis (LTEA) Assay for matrix metalloproteinase-3 (MMP3) using HepaRG (AID 2283519)
# Procedure, shortened: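 HepaRG cells (~100,000/well) in serum-free induction medium were dosed in duplicate for 48 h with an 8-point half-log series from 100 uM, 0.5% DMSO. MMP3 mRNA was quantified by Fluidigm TaqMan qRT-PCR, normalized to three housekeeping genes.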
# [15] = read-out: Nuclear factor NF-kappa-B p105 subunit (Homo sapiens) (UniProt P19838); test: LTEA_HepaRG_NFKB1: Life Technologies and Expression Analysis (LTEA) Assay for Nuclear Factor Kappa B Subunit 1 (NFKB1) using HepaRG (AID 2283521);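 note: TaqMan qRT-PCR transcript normalised to ACTB GAPDH and POLR2A housekeeping genes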
# Procedure, shortened: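 Differentiated human HepaRG cells in serum-free induction medium with 0.5% DMSO were exposed for 48 h to eight half-log concentrations, top 100 uM, in duplicate. NFKB1 mRNA measured by Fluidigm TaqMan qRT-PCR, normalised to ACTB, GAPDH and POLR2A; bidirectional fit versus DMSO.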
# [16] = read-out: Protein phosphatase 2A (PPP2R4), PTPA (gene 5524); test: LTEA_HepaRG_PPP2R4: Life Technologies and Expression Analysis (LTEA) Assay for Protein phosphatase 2A (PPP2R4) using HepaRG (AID 2283522)
# Procedure, shortened: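 Differentiated HepaRG cells in serum-free induction medium were exposed in duplicate for 48 h to eight concentrations, top 100 uM with half-log dilutions, in 0.5% DMSO. PPP2R4 mRNA was quantified by TaqMan qRT-PCR, normalized to ACTB, GAPDH and POLR2A.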
# [17] = read-out: Phosphatase and tensin (PTEN), PTEN (gene 5728); test: LTEA_HepaRG_PTEN: Life Technologies and Expression Analysis (LTEA) Assay for Phosphatase and tensin (PTEN) using HepaRG (AID 2283523)
# Procedure, shortened: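 HepaRG cells, 48 h after plating, exposed in duplicate for 48 h in serum-free induction medium to 8 half-log concentrations up to 100 uM (0.5% DMSO). PTEN mRNA by qRT-PCR, normalized to ACTB, GAPDH, POLR2A; bidirectional fit versus DMSO.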
# [18] = read-out: Interleukin 6 Receptor (IL6R), IL6R (gene 3570); test: LTEA_HepaRG_IL6R: Life Technologies and Expression Analysis (LTEA) Assay for Interleukin 6 Receptor (IL6R) using HepaRG (AID 2283510)
# Procedure, shortened: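 Differentiated human HepaRG cells, plated 48 h then switched to serum-free induction medium, were dosed in duplicate for 48 h at eight half-log concentrations up to 100 uM in 0.5% DMSO. IL6R mRNA quantified by qRT-PCR, normalized to ACTB/GAPDH/POLR2A; bidirectional fit versus DMSO.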
# [19] = read-out: Paternally Expressed 10 (PEG10), PEG10 (gene 23089); test: LTEA_HepaRG_PEG10: Life Technologies and Expression Analysis (LTEA) Assay for Paternally Expressed 10 (PEG10) using HepaRG (AID 2283520)
# Procedure, shortened: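 Differentiated HepaRG cells, plated 48 h then switched to serum-free induction medium, were exposed in duplicate for 48 h to eight half-log concentrations topping at 100 uM in 0.5% DMSO. PEG10 mRNA was quantified by TaqMan qRT-PCR, normalised to ACTB, GAPDH and POLR2A.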
# Sequence of Nuclear factor NF-kappa-B p105 subunit (Homo sapiens) (P19838 whole entry, looked up): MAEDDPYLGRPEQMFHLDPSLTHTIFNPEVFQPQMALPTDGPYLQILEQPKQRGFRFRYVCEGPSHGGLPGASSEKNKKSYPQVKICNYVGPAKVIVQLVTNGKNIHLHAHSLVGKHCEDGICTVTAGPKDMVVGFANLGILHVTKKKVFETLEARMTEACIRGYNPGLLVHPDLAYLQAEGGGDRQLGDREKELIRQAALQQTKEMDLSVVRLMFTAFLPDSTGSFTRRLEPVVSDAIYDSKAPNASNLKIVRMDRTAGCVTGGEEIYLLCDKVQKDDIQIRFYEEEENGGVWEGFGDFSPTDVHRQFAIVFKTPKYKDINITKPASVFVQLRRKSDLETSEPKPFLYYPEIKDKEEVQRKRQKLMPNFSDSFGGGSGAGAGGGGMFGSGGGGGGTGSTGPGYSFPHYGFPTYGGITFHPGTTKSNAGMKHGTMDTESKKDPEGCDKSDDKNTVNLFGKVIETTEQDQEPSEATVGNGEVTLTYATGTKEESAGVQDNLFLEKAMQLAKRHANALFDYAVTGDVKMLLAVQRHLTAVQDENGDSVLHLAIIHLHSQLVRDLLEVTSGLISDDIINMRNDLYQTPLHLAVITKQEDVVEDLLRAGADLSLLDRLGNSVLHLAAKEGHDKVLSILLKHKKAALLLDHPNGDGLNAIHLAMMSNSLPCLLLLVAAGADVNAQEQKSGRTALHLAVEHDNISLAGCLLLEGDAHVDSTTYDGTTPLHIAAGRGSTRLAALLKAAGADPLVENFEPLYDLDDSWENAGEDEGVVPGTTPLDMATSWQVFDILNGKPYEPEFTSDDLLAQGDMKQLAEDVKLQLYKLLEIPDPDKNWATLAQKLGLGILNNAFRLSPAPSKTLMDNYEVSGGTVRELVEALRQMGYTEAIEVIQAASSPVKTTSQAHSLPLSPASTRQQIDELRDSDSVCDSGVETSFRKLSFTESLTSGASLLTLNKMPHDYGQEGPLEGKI
compound,measurement,setting,value
Nc1nc2ncc(CNc3ccc(C(=O)N[C@@H](CCC(=O)O)C(=O)O)cc3)nc2c(=O)[nH]1,outcome,[1],inactive
same,outcome,[2],inactive
same,outcome,[3],inactive
same,outcome,[4],inactive
same,outcome,[5],inactive
same,outcome,[6],inactive
same,outcome,[7],inactive
same,outcome,[8],inactive
same,outcome,[9],inactive
same,outcome,[10],inactive
same,outcome,[11],inactive
same,outcome,[12],inactive
same,outcome,[13],inactive
same,outcome,[14],inactive
same,outcome,[15],inactive
same,outcome,[16],inactive
same,outcome,[17],inactive
COc1ccc2sc(C(=O)Nc3nnn[nH]3)c(OC(C)C)c2c1,AC50,[1],86.5 µM (active)
same,outcome,[2],inactive
same,outcome,[3],inactive
same,outcome,[5],inactive
same,outcome,[18],inactive
same,AC50,[6],28.1 µM (active)
same,outcome,[7],inactive
same,outcome,[8],inactive
same,outcome,[9],inactive
same,AC50,[10],12.7 µM (active)
same,AC50,[11],80.2 µM (active)
same,outcome,[12],inactive
same,AC50,[13],38 µM (active)
same,AC50,[19],35.8 µM (active)
same,outcome,[16],inactive
same,outcome,[17],inactive
Nc1ccc(Nc2ccccc2)cc1,AC50,[1],60.9 µM (active)
same,outcome,[2],inactive
same,AC50,[3],50 µM (active)
same,outcome,[4],inactive
same,outcome,[5],inactive
same,outcome,[6],inactive
same,AC50,[7],50 µM (active)
same,outcome,[8],inactive
same,AC50,[9],83.4 µM (active)
same,outcome,[10],inactive
same,outcome,[11],inactive
same,outcome,[12],inactive
same,outcome,[13],inactive
same,outcome,[14],inactive
same,AC50,[19],79.9 µM (active)
same,outcome,[15],inactive
same,outcome,[16],inactive
same,outcome,[17],inactive
CC(C)=CCC/C(C)=C\CO,outcome,[1],inactive
same,outcome,[2],inactive
same,outcome,[3],inactive
same,outcome,[18],inactive
same,outcome,[6],inactive
same,outcome,[7],inactive
same,outcome,[8],inactive
same,outcome,[9],inactive
same,outcome,[10],inactive
same,outcome,[11],inactive
same,outcome,[12],inactive
same,outcome,[13],inactive
same,outcome,[19],inactive
same,outcome,[15],inactive
same,outcome,[16],inactive
same,outcome,[17],inactive
